{"source": "PubChem BioAssay (NCI)", "note": "This is part of a sample that, as a whole, favours compounds with a hit. Of some 83,000 tested, about 20% had one in any assay.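 Plates (96-well) were seeded with cells, treated with compound at one concentration, and incubated for 48 hours before percent growth was determined.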 A number with no mark means an inactive call. Active and inactive are the calls of the source. Rule for the calls: active = growth percent below 10; inactive = the rest.", "data": [{"tested_on": "KM12 colon", "assay": "NCI-60 one-dose screen, 48 h (100 = growth as untreated, 0 = no growth, -100 = all killed)", "settings": "10 µM unless noted", "values": [{"compound": "Cc1c(C(=O)CCl)c(=O)n(-c2ccccc2)n1C", "growth": "88.7%"}, {"compound": "O=C1/C=C/[C@@H](O)[C@@H]2C[C@@H](O)C[C@H]2/C=C/CCC[C@H]([C@@H](O)CO)O1", "growth": "63.5%"}, {"compound": "CC(=O)N1N=C(C2C(=O)N(C)C(=O)N(C)C2=O)CC1c1ccccc1C(=O)O", "note": "(stereo not given)", "growth": "114%"}, {"compound": "Cn1c(=O)c2c(nc(N/N=C/c3ccccc3Cl)n2C)n(C)c1=O", "growth": "140%"}, {"compound": "O=C1Nc2ccc(Cl)cc2/C1=C\\c1c(-c2ccc(F)cc2)nc2ccccn12", "growth": "-32.1% (active)"}, {"compound": "O=C(O/C(=C/c1ccccc1)C(F)(F)F)c1ccccc1", "growth": "99.4%"}, {"compound": "COC(=O)c1ccc2c(c1)nc(-c1cc3ccccc3[nH]c1=O)n2-c1cc(C(C)(C)C)[nH]n1", "growth": "44.3%"}, {"compound": "O=c1c2cc(Br)cc(Br)c2nc(-c2ccc(Cl)cc2)n1/N=C/c1cccc(F)c1", "growth": "70.2%"}, {"compound": "CCOC(=O)Nc1ccc2nc(N3CCCCCC3)sc2c1", "growth": "21.6%"}, {"compound": "COC(=O)CSc1ccc(Cl)cc1", "growth": "111%"}, {"compound": "COc1ccc(C(=O)N2N=C(c3ccc(F)cc3)CC2c2cn(-c3ccccc3)nc2-c2ccccc2)cc1", "note": "(stereo not given)", "growth": "50.6%"}, {"compound": "N=c1nc(N2CCCCC2)cc(N)n1O", "growth": "107%"}, {"compound": "COc1ccc(C2NC(=O)c3cc4c(cc3N2)OCO4)cc1", "note": "(stereo not given)", "growth": "9.55% (active)"}, {"compound": "O=C1OCC2=C1C(c1ccccc1)c1cc3c(cc1N2CCO)OCO3", "note": "(stereo not given)", "growth": "23.3%"}, {"compound": "COc1ccc(/C=C/c2nc(NCCCN(C)C)c3ccccc3n2)cc1", "growth": "32.1%"}]}]}
